Data as given in publication PMC9911399, “Two distinct binding modes provide the RNA-binding protein RbFox with extraordinary sequence specificity”.
Numbering of substitutions follows the chain as printed; changes in the protein carry UniProt numbers. Over roughly 16,000 sequences, “ka relative to ugcaugu” has its median near 0.096; the highest 2% begin near 0.35. The full list was thinned out, with the highest values kept by preference.

B1: CAGCAUU (DNA:RNA)
RNA: GGGAGACCGGAAUUCAGAUUGUCCCAGCAUUUUAAAUCCCGUCGUAGCCACCA
DNA 1: CAATCTGAATTCCGGTCTCCC
DNA 2: TGGTGGCTACGACGGGATT
B2: UUAAACA (DNA:RNA)
RNA: B1 RNA with C25U, A26U, G27A, C28A, U30C, U31A
DNA 1: CAATCTGAATTCCGGTCTCCC
DNA 2: TGGTGGCTACGACGGGATT
B3: CCUGGCA (DNA:RNA)
RNA: B1 RNA with A26C, G27U, C28G, A29G, U30C, U31A
DNA 1: CAATCTGAATTCCGGTCTCCC
DNA 2: TGGTGGCTACGACGGGATT
B4: AUGCAUA (DNA:RNA)
RNA: B1 RNA with C25A, A26U, U31A
DNA 1: CAATCTGAATTCCGGTCTCCC
DNA 2: TGGTGGCTACGACGGGATT
B5: GUCCAUC (DNA:RNA)
RNA: B1 RNA with C25G, A26U, G27C, U31C
DNA 1: CAATCTGAATTCCGGTCTCCC
DNA 2: TGGTGGCTACGACGGGATT
B6: AUGCAGA (DNA:RNA)
RNA: B1 RNA with C25A, A26U, U30G, U31A
DNA 1: CAATCTGAATTCCGGTCTCCC
DNA 2: TGGTGGCTACGACGGGATT
B7: AUCCAUC (DNA:RNA)
RNA: B1 RNA with C25A, A26U, G27C, U31C
DNA 1: CAATCTGAATTCCGGTCTCCC
DNA 2: TGGTGGCTACGACGGGATT
B8: AUGCAUG (DNA:RNA)
RNA: B1 RNA with C25A, A26U, U31G
DNA 1: CAATCTGAATTCCGGTCTCCC
DNA 2: TGGTGGCTACGACGGGATT
B9: AUGCAUC (DNA:RNA)
RNA: B1 RNA with C25A, A26U, U31C
DNA 1: CAATCTGAATTCCGGTCTCCC
DNA 2: TGGTGGCTACGACGGGATT

What follows are binders tested against T1, RBFOX1 RRM RbFoxmut (Fox-RRM*) (Homo sapiens, UniProt Q9NWB1 109-208, R118D;E147R;N151S;E152T) (assay: EMSA; HiTS-Eq, 1 nM pool, 10 min; buffer printed only for the single-RNA assays: 10 mM Tris pH 7.5, 150 mM NaCl, 3.4 mM EDTA, 0.001% NP-40, 30 C). Details: tags: His6 N-terminal (pET28a); label: 5' 32P.
T1 sequence: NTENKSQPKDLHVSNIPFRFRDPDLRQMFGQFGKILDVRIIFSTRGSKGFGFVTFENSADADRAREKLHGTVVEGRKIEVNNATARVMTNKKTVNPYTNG
Method in brief: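 Purified RbFox RRM, wild type or mutant, was incubated for 10 min in 50 µL with 1 nM of a 5′-radiolabelled RNA pool carrying 7 randomized nucleotides, whose flanks were annealed to DNA oligonucleotides, over a series of increasing protein concentrations. Unbound RNA was resolved on 8% native PAGE, cut out, reverse-transcribed, barcoded by PCR and sequenced on an Illumina HiSeq 2500. Relative association constants were derived from changes in read counts for each RNA species versus the control reaction and normalised to the cognate motif.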

Binder | binding signal
B1 | 0.107 KA relative to UGCAUGU
B2 | 0.0699 KA relative to UGCAUGU
B3 | 0.148 KA relative to UGCAUGU
B4 | 0.161 KA relative to UGCAUGU
B5 | 0.0764 KA relative to UGCAUGU
B6 | 0.125 KA relative to UGCAUGU
B7 | 0.1 KA relative to UGCAUGU
B8 | 0.951 KA relative to UGCAUGU
B9 | 0.446 KA relative to UGCAUGU
